Source: PubChem BioAssay
Most compounds without a hit are left out; they make up all but 1.3% or so of the library.
TRPV1 potentiator = enhances activation of the human vanilloid receptor TRPV1 | Q8NER1 | TRPV1-expressing cells, Fluo-8 calcium influx, capsaicin EC20 potentiation | potentiation, % at 8.33 µM | 0.02% of 320,000 active; in the data active = potentiation above about 80%; inconclusive = between about 30% and that limit; also: 0% is about no effect
Target sequence (Q8NER1 whole entry, looked up): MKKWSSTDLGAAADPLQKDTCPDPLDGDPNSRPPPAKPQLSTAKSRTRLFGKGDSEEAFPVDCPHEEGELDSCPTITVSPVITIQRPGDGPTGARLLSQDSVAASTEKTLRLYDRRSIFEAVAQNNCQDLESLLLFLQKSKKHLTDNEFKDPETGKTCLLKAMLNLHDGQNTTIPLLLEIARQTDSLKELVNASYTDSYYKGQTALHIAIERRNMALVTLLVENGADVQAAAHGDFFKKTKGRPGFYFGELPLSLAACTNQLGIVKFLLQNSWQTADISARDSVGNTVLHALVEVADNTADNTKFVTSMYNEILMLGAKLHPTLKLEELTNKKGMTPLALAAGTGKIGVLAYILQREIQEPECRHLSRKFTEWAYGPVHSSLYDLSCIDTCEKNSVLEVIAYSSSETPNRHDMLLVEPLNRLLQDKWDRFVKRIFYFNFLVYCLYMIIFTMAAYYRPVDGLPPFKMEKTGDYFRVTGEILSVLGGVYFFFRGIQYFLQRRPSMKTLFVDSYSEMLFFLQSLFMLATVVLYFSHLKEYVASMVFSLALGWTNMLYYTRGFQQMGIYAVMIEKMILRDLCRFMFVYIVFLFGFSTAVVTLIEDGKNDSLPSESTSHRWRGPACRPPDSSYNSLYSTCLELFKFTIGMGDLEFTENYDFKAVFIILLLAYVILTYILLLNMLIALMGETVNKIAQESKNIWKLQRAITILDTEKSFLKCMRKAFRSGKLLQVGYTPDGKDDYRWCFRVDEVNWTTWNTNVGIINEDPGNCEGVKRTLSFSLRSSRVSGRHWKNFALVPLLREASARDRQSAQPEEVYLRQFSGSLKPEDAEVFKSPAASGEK
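Fluo-8 calcium influx in TRPV1-expressing cells, kinetic read (ex 480/em 520 nm). Compound added and read 3 min for agonist activity, followed by capsaicin at EC20 final and 2 min further read for enhancement.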
KCNH2 3.1 block = inhibitors of human KCNH2 3.1 potassium channel isoform. activity change, % (tested at about 1.8 µM). 0.95% of 340,000 active. U2OS KCNH2 3.1, thallium flux FluxOr; active compounds read low;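 active = maximum activity change below -70%; inconclusive = maximum activity change from -70% to -50%; inactive = maximum activity change above -50%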;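 also: thallium influx rate constant from kinetic fluorescence after stimulation buffer; % is scaled to controls: 0 for no effect and ±100 for the full control effect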
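Kinetic fluorescence (2 min after stimulation buffer) measures Tl+ influx through KCNH2 3.1 expressed by viral transduction in U2OS cells; the rate constant is normalized against DMSO controls serving as positive and negative references.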
MBNL1 CUG block = inhibitors of human MBNL1 binding to CUG repeat RNA; Q9NR56; TR-FRET MBNL1-His/biotin-(CUG)12 binding, 665/545 ratio; Potency, µM (top dose mostly 57.5 µM), inactives show top-dose activity change, negative = inhibition, hits mostly inhibitors; 0.036% of 280,000 active; AID 2675; active = well fitted inhibition curve with a large enough effect in the signal ratio, with a control signal flat, not every such curve was filed as active; inconclusive = small, poorly fitted or top-dose-only effect, or effect the other way, or a change in a side signal; inactive = no such curve, though single readings can be large or run the other way; the % refers to the signal ratio; also: potency is read from the fitted curve at half-maximal effect; % is scaled to controls: 0 for no effect and ±100 for the full control effect
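TR-FRET readout: Ex 340 nm, 665/545 nm emission ratio, normalized to buffer-only (basal) and MBNL1-(CUG)12 controls. Complex of MBNL1-His with Biotin-(CUG)12, compounds 92 nM–58 uM, incubated 60 min at room temperature.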
TRPV1 ag = human TRPV1 agonism; activation, % at 8.33 µM; 0.19% of 320,000 active; AID 540275; TRPV1-expressing cells, Fluo-8 calcium influx, agonist mode; in the data active = activation above about 80%; inconclusive = between about 30% and that limit; also: 0% is about no effect
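Fluo-8 calcium influx in TRPV1-expressing cells, kinetic read (ex 480/em 520 nm). Compound added and read 3 min for agonist activity, followed by capsaicin at EC20 final and 2 min further read for enhancement.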
KCNH2 WT inh = blocks the wildtype human KCNH2 potassium channel | activity change, % at 1.84 µM | U2OS, BacMam KCNH2, thallium flux FluxOr; active compounds read low | AID 720551 | Q12809 | 0.37% of 340,000 active;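 active = maximum activity change below -70%; inconclusive = maximum activity change between -70% and -50%; inactive = maximum activity change above -50%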; also: % is scaled to controls: 0 for no effect and ±100 for the full control effect
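U2OS cells were transduced with wild-type KCNH2 virus (2.03 x 10^8 / mL) for 4 h at room temperature, then cultured overnight at 37 C. Thallium flux was read with FluxOr dye. Rate constants were normalized to DMSO controls.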
MBNL1 TRFRET = MBNL1-poly(CUG) RNA binding inhibition confirmed; shares compounds with MBNL1 CUG block; TR-FRET MBNL1-His / biotin-(CUG)12 binding, 60 min; Potency, µM (titrated, usually from 57.6 µM), inactives show top-dose activity change, negative = inhibition, most hits filed as inhibitors; 50% of 140 active; AID 493199
MBNL1-CUG Alpha = confirmation of MBNL1-(CUG)12 RNA binding inhibitors, orthogonal format | AlphaScreen MBNL1-His / biotin-(CUG)12 binding | Potency, µM (series often up to 57.7 µM), for the others: top-dose activity, negative = inhibition, usual class: inhibitors | 30% of 140 active | shares compounds with MBNL1 CUG block | AID 493205
MBNL1 HTRF CS = MBNL1-CUG RNA binding inhibitor counterscreen activity | shares compounds with MBNL1 CUG block | His-Menin/biotin-MLL peptide TR-FRET counterscreen | Potency, µM (doses to about 57.6 µM), for inactives: at the top dose activity, negative = inhibition, actives largely listed as inhibitors | 20% of 120 active | AID 651843
* hit, by the source's call. Unless noted, calls follow the shape of the dose curve; as a rule, active = well fitted curve in the direction sought with a large enough effect; inconclusive = small, poorly fitted or top-dose-only effect, or another doubt; inactive = no such curve, though single readings can be large; an effect the other way counts as inactive or inconclusive.

For CCOC(=O)CCCCC(=O)c1[nH]c(=O)[nH]c1Cn1cnc2ccccc21 the results were TRPV1 potentiator 2, KCNH2 3.1 block 16, MBNL1 CUG block 10µM*, TRPV1 ag 2, KCNH2 WT inh -9, MBNL1 TRFRET 10µM*, MBNL1-CUG Alpha 2.6µM* and MBNL1 HTRF CS 26µM*.
C[C@@H]1O[C@@H](OC[C@H]2O[C@@H](Oc3c(-c4ccc(O)c(O)c4)oc4cc(O)cc(O)c4c3=O)[C@H](O)[C@@H](O)[C@@H]2O)[C@H](O)[C@H](O)[C@H]1O was read as TRPV1 potentiator 11, KCNH2 3.1 block -7, MBNL1 CUG block inconclusive, TRPV1 ag -1, KCNH2 WT inh 4, MBNL1 TRFRET inconclusive, MBNL1-CUG Alpha inconclusive and MBNL1 HTRF CS 17%.
`Oc1ccc(/C=N/Nc2nccnc2Cl)c(O)c1` gave TRPV1 potentiator -7, KCNH2 3.1 block -4, MBNL1 CUG block inconclusive, TRPV1 ag 21, KCNH2 WT inh 4, MBNL1 TRFRET inconclusive, MBNL1-CUG Alpha 6.5µM* and MBNL1 HTRF CS 17%.
O=C(CNc1cccc(S(=O)(=O)N2CCOCC2)c1)N1CCc2ccccc21 was read as TRPV1 potentiator -5, KCNH2 3.1 block 9, MBNL1 CUG block 0%, TRPV1 ag 17 and KCNH2 WT inh -4.
Screening C=CCn1c(NS(=O)(=O)c2ccccc2)c(S(=O)(=O)c2ccc(C)cc2)c2nc3ccccc3nc21 returned TRPV1 potentiator 13, KCNH2 3.1 block -12, MBNL1 CUG block 20µM*, TRPV1 ag -3, KCNH2 WT inh -16, MBNL1 TRFRET 4%, MBNL1-CUG Alpha inconclusive and MBNL1 HTRF CS 0%.
O=S(=O)(c1ccc(F)cc1)N1CCN(C(=S)NCC2CCCO2)CC1 (configuration not stated) was read as TRPV1 potentiator -4, KCNH2 3.1 block 29, TRPV1 ag 13 and KCNH2 WT inh 2.
Screening Cc1cc(C)n(-c2ccc(C(=O)N3CCC(CO)(Cc4ccccc4)CC3)cc2)n1 returned TRPV1 potentiator 7, KCNH2 3.1 block 2, MBNL1 CUG block -1%, TRPV1 ag 11 and KCNH2 WT inh -11.
Screening CCCCN1C(=O)NC2NC(=O)NC21 (configuration not stated) returned TRPV1 potentiator -2, KCNH2 3.1 block 4, MBNL1 CUG block 5.6µM*, TRPV1 ag 3, KCNH2 WT inh 11, MBNL1 TRFRET 3.3µM*, MBNL1-CUG Alpha 1.2µM* and MBNL1 HTRF CS inconclusive.
`COc1ccc(CCNC(=O)C2CC(=O)N(c3ccccc3)C2)cc1OC` (configuration not stated) gave TRPV1 potentiator -5, KCNH2 3.1 block 8, MBNL1 CUG block 11%, TRPV1 ag 3, KCNH2 WT inh 0, MBNL1 TRFRET -5%, MBNL1-CUG Alpha -2% and MBNL1 HTRF CS 1%.
`O=C(N/N=C\c1ccccc1)c1ccccc1-n1cccc1` gave TRPV1 potentiator 3, KCNH2 3.1 block -12, MBNL1 CUG block 3%, TRPV1 ag -2 and KCNH2 WT inh 0.
Screening COc1cc(OC)cc(N(C(=O)c2ccco2)C(C(=O)NC2CCCC2)c2ccc(N3CCOCC3)cc2)c1 (configuration not stated) returned TRPV1 potentiator 3, KCNH2 3.1 block -11, MBNL1 CUG block 2%, TRPV1 ag 6 and KCNH2 WT inh -1.
For CCN(CC)c1ccc(S(=O)(=O)N2CCOCC2)cc1NC(=O)CSc1ccccc1 the results were TRPV1 potentiator -16, KCNH2 3.1 block -10, TRPV1 ag inconclusive and KCNH2 WT inh 13.
Screening CCn1c(=O)c(=O)[nH]c2cc(C(=O)N3CCN(Cc4ccc5c(c4)OCO5)CC3)ccc21 returned TRPV1 potentiator -8, KCNH2 3.1 block 1, MBNL1 CUG block 1%, TRPV1 ag -2 and KCNH2 WT inh -3.
`COc1ccc(/C=N/Nc2nccnc2Cl)cc1` gave TRPV1 potentiator -3, KCNH2 3.1 block 3, MBNL1 CUG block inconclusive, TRPV1 ag 2, KCNH2 WT inh 35, MBNL1 TRFRET inconclusive, MBNL1-CUG Alpha -13% and MBNL1 HTRF CS 18%.
C/C1=C2N=C(/C=C3N=C(/C(C)=C4\[N-][C@@](C)([C@@H]5N=C1[C@](C)(CCC(=O)NCC(C)OP(=O)(O)O[C@H]1[C@@H](O)[C@@H](n6cnc7cc(C)c(C)cc76)O[C@@H]1CO)[C@H]5CC(N)=O)[C@@](C)(CC(N)=O)[C@@H]4CCC(N)=O)[C@@](C)(CC(N)=O)[C@@H]\3CCC(N)=O)C(C)(C)[C@@H]/2CCC(N)=O.CC(=O)O.[Co] (some centres not stated) was read as MBNL1 HTRF CS 94%.
For COc1ccc(C)cc1S(=O)(=O)Nc1ccc(F)c(Cl)c1 the results were TRPV1 potentiator 3, KCNH2 3.1 block 5, MBNL1 CUG block 25µM*, TRPV1 ag 1, KCNH2 WT inh -21, MBNL1 TRFRET -3%, MBNL1-CUG Alpha -11% and MBNL1 HTRF CS -3%.
`Cc1c(NC(=O)C(C)OC(=O)COc2cccc3c2OC(C)(C)C3)c(=O)n(-c2ccccc2)n1C` (configuration not stated) gave TRPV1 potentiator -23, KCNH2 3.1 block 20, MBNL1 CUG block 4%, TRPV1 ag 0 and KCNH2 WT inh 10.
`Cc1ccc(C(=O)C2COC(=O)C2)cc1` (configuration not stated) gave TRPV1 potentiator -9, KCNH2 3.1 block 15, MBNL1 CUG block 2%, TRPV1 ag 1 and KCNH2 WT inh -6.
`COc1cccc(/C=N/Nc2nccnc2Cl)c1O` gave TRPV1 potentiator 3, KCNH2 3.1 block 1, MBNL1 CUG block inconclusive, TRPV1 ag -1, KCNH2 WT inh -2, MBNL1 TRFRET inconclusive, MBNL1-CUG Alpha 3.7µM* and MBNL1 HTRF CS 26%.
`CCOC(=O)N1CCc2c(sc(NC(=O)CN3CCOCC3)c2C(=O)Nc2ccccc2)C1` gave TRPV1 potentiator 0, KCNH2 3.1 block -8, MBNL1 CUG block 0%, TRPV1 ag 3 and KCNH2 WT inh 14.
For O=C(O)CCCCCCCC(=O)O the results were TRPV1 potentiator 7, KCNH2 3.1 block -12, MBNL1 CUG block 20µM*, TRPV1 ag -3, KCNH2 WT inh 1, MBNL1 TRFRET inconclusive, MBNL1-CUG Alpha inconclusive and MBNL1 HTRF CS 1%.
